This note sets out measurements from PubChem BioAssay AID1347428 (National Center for Advancing Translational Sciences (NCATS), 2020).

Out of some 91,000 compounds screened, about 290 (0.32%) were called active. Not shown: some 7% with an inconclusive outcome. The sample as a whole holds a higher share of actives than the screen did. A number with no mark means an inactive call. Calls follow the shape of the dose curve; as a rule, active = well fitted inhibition curve with a large enough effect; inconclusive = small, poorly fitted or top-dose-only effect; inactive = no such curve, though single readings can be large or run the other way.
% is scaled to controls: 0 for no effect and ±100 for the full control effect; potency is read from the fitted curve at half-maximal effect.

The target of the assay is Single-stranded DNA cytosine deaminase (Homo sapiens) (UniProt Q9GZX7). The experiment in a line: Primary qHTS assay for inhibitors of Activation Induced Cytidine Deaminase (AID): AID signal. Also: nearly all actives have a fitted effect of over 25% in size. The note with it: AID deamination FRET fluorescence, UDG-coupled, 4 h; series mostly up to 115 µM; activity change, negative = inhibition: at the top concentration. An excerpt: Assay Provider (PI) Patricia Gearhart Ph.D.
Single-stranded DNA cytosine deaminase (Homo sapiens), sequence (Q9GZX7 whole entry, looked up): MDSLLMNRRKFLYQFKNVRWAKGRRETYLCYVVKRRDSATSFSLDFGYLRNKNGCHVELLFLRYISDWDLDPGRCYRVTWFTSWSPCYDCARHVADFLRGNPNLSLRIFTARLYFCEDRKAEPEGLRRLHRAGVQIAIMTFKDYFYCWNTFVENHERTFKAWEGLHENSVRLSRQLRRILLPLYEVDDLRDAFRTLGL
National Institute on Aging
National Institute of Health (NIH), Bethesda, MD
Assay Provider (PI) Rahul Kohli Ph.D.
Perelman School of Medicine
University of Pennsylvania, Philadelphia, PA
Activation-Induced Deaminase (AID) is a cytosine deaminase which converts cytosine into uracil within stretches of ssDNA. The presence of uracil in DNA initiates a cascade of mutagenic DNA repair to introduce point mutations and DNA double strand breaks. Specific targeting of AID to the immunoglobulin heavy chain loci (Igh) promotes mutagenesis in the antibody variable region for somatic hypermutation (SHM) or switch regions leading to class switch recombination (CSR). However, AID also plays a role in accumulating unnecessary mutations across the genome. Mis-targeting of AID results in the initiation of tumor development and leads to greater drug resistance among cancer cells when continually expressed. To identify an AID inhibitor, a small molecule library will be screened in collaboration with NCATS core facility at NIH. To confirm biological function, inhibitors will be examined in an in vitro murine B-cell activation assay and subsequent secondary validation screens. Top molecules will be further screened to identify inhibitory efficacy against a wild type primary splenocytes assay. Using these approaches, we hope to identify a small molecule with great efficacy and low toxicity for use as a molecular probe to further characterize AID's intricacies, or even as a therapeutic.
A FRET based analysis of cytosine deamination, was developed to identify potential inhibitors of AID catalytic activity. This screen has two signal output, Read 1 evaluates the AID inhibition response. The second readout (Read 2) evaluates UDG response and is uses as a counterscreen to exclude false positive inhibitors. Inhibition in AID and inactivity in the UDG signal is the desired outcome for this assay.
SEQUENCE No. (e.g., 1, 2, 3, etc.); […] (e.g., Cells, Incubation, Reagent, etc.); VALUE; DESCRIPTION
1a; Reagent; 3 uL; [4/3x] 1 uM AID/2.67 U/mL UDG
1b; Reagent; 3 uL; 2 U/mL UDG
1c; Reagent; 3 uL; 1 uM AID
2a; Compound; 46 nL; Follow-up plates (0.64 uM - 10 mM)
2b; Control; 46 nL; ATA ([…] - 10 mM)
3; Time; 10 min; incubation at room temperature
5; Time; 4 hr; incubation at room temperature
6; Reagent; 4 uL; [2x] 250 mM NaOH
7; Time; 15 sec; centrifuge at 1000 rpm
8; Time; 30 min; incubation at room temperature
9a; Detection; fluorescence (Read 1: AID); EnVision (PerkinElmer) plate reader, 540 excitation and 590 emission filters
9b; Detection; fluorescence (Read 2: UDG); EnVision (PerkinElmer) plate reader, 560 excitation and 665 emission filters
NOTES (numbers refer to sequence above)
1a; Reagents were dispensed in a medium-binding black solid-bottom Greiner plates (789176F) using a BioRptr liquid dispenser. Dispense 3 uL of [4/3x] 1 uM AID (provided by Kohli lab) and [4/3x] 2 U/mL UDG (NEB M0280L) into columns 1, 2, 5 to 48.
1b; Dispense 3 uL of [4/3x] 2 U/mL UDG into column 3.
1c; Dispense 3 uL of [4/3x] 1 uM AID into column 4.
2a; Compound (7-points [uM] (0.64; 3.2; 16; 80; 400; 2,000; 10,000; 20,000) double pin-transferred (Dip Factor = 2) using the Kalypsys (Wako USA) pintool equipped with a 1536 pinhead for a final concentration range of 7.32 nM - 114 uM.
2b; 10 mM Aurintricarboxylic Acid (Sigma A1895) (ATA, 8-point, n = 2, 1:2.5 dilution in column 2) double pin-transferred (Dip Factor = 2) using the Kalypsys (Wako USA) pintool equipped with a 1536 pinhead for a [final] range of 186 nM - 114 uM.
3; Room temperature incubation.
4; Dispense 1 uL of substrate mixture from the Kohli lab [4x] […] DJC20 and [4x] 250 nM DJC23 into columns 1 to 48 .
5; Room temperature incubation.
6; Dispense 4 uL of substrate mixture [2x] 250 mM NaOH into columns 1 to 48.
7; Centrifugation step to remove bubbles.
8; Room temperature incubation
9a; Fluorescence signal (column label AID) was read using the EnVision plate reader. […]
For orientation: Quantitative high-throughput screening tests each substance at several concentrations.
On to `C=CCn1c(NCCCOCC)nc2c1c(=O)[nH]c(=O)n2C`, for which the “activity change, negative = inhibition” value was -13.2%.
On to `COc1cc(C2SCCS2)ccc1OC(=O)c1ccc2c(c1)NC(=O)CS2`, for which the “activity change, negative = inhibition” value is -4.16%.
Same read-out and setting: then `O=Cc1cccc(Br)c1O`, with -2.6%.
The same measure, in the same setting: then `CCN(CC)C(=S)SC(C(N)=O)c1ccccc1` (stereo not given), with -2.39%.
As to `Cc1cn[nH]c1C#N`, the “activity change, negative = inhibition” value was 4.84%.
On the same count and under the same terms, then `CCCCNC(=O)Nc1ccccc1CC(N)=O`, with -1.59%; and `CC(=O)c1c(C)[nH]c(C(=O)C(C)SCc2ccc(Cl)cc2)c1C` (stereo not given), with -4.65%; and `O=C(NCCc1ccccc1)c1[nH]c2ccccc2c1Cl`, with 4.63%.
As for `COc1ccc(Cn2cc(C(=O)c3ccc(C)cc3)c(=O)c3cc(OC)c(OC)cc32)cc1`, the Potency is 44.7 µM (active).
Turning to `COc1ccc(-c2csc(N)c2C#N)cc1`, the “activity change, negative = inhibition” value is 28.9%.
Still for that read-out and setting: then `O=C(COC(=O)CC12CC3CC(CC(C3)C1)C2)Nc1ccc([N+](=O)[O-])cc1C(F)(F)F`, with -2.15%; and `COc1ccc(CCC(=O)NCc2ccc3c(c2)CCN3C(=O)c2ccc(F)cc2)cc1`, with -16.6%.
Still for that read-out and setting: with `CCc1ccc(-c2csc(/C(C#N)=C\Nc3ccccc3C)n2)cc1` the figure was -2.89%.
Take `N#Cc1ncn(CCC(=O)Nc2ccc(F)c(F)c2)n1`: the Potency was 14.1 µM (active).
For the molecule `COC(=O)c1cc(S(=O)(=O)Nc2ccc(C)c(F)c2)c[nH]1`, the “activity change, negative = inhibition” value was -0.855%.
As to `COCCNc1nc(-c2ccccc2)c2cc(Br)ccc2n1`, the “activity change, negative = inhibition” value is -17.5%.
As for `CSc1ccc(C)c(C(=O)NCC2CC2)c1`, the “activity change, negative = inhibition” value was -3.38%.
On to `COC(=O)COc1cccc(C(=O)Nc2ccc(-c3nc4ccccc4o3)cc2)c1`, for which the “activity change, negative = inhibition” value was 2.24%.
Same read-out and setting: with `O=C(Nc1ccc(C(F)(F)C(F)(F)C(F)(F)F)oc1=O)c1ccccc1` the figure was -2.06%; with `COc1ccc(NC(=O)Cn2cc(C(=O)c3ccncc3)c(=O)c3cc(C)ccc32)cc1Cl`, 20.6%; with `CCCCn1c(N2CCN(CCc3ccccc3)CC2)nc2c1c(=O)[nH]c(=O)n2C`, -4.37%.
Same read-out and setting: with `COc1cc(F)ccc1NC(=O)Cc1nn(C)c(=O)c2ccccc12` the figure was -4.44%; with `O=C(Nc1ccc(Br)cc1)C(c1ccccc1)C1CCCC1` (stereo not given), 1.06%.
`COc1cc(C(=O)Nc2ccc(C(=O)O)cc2)c2ccccc2n1`: the “activity change, negative = inhibition” value is -14.4%.
Still for that read-out and setting: with `Cc1cccc(C(=O)OC2CCCN(C)C2)c1` (stereo not given) the figure was 1.04%.
In the case of `CCc1nc2ccccc2c(NC(=O)CN(CC)CC)c1C`, the “activity change, negative = inhibition” value is 2.75%.
On to `COc1ccc(-c2nnc(SCCOc3ccc(Cl)cc3Cl)n2C(C)C)cc1`, for which the “activity change, negative = inhibition” value is -26.6%.
Still for that read-out and setting: then `Cc1cc(-c2ccccc2)c(-c2nc3ccccc3s2)[nH]1`, with 67.1%; and `Cc1cc2c(cc1C)NC(CC(=O)Nc1ccc(C(F)(F)F)cc1)C(=O)N2` (stereo not given), with 5.04%; and `CC(=O)N1CCC(C(=O)Nc2ccc(Br)cc2)CC1`, with -1.32%.
With `COC(=O)C(C)(NC(=O)CCC(=O)c1ccccc1)c1ccccc1` (stereo not given), the “activity change, negative = inhibition” value was -8.13%.
Turning to `O=C(NCc1ccc(F)cc1)NC1CC1`, the “activity change, negative = inhibition” value is 10.1%.
As to `CCCn1c2ccccc2c2cnn(CC(=O)N(CC)c3cc(C)ccc3C)c(=O)c21`, the Potency is 35.5 µM (active).
In the case of `Cc1cc(C(C)(C)C)cc(C)c1CS(=O)Cc1ccc(F)cc1` (stereo not given), the “activity change, negative = inhibition” value was -27.6%.
Still for that read-out and setting: then `NC(=O)NNC(=S)Nc1ccc(SC(F)F)cc1`, with -2.65%.
